Compound activity deposited in PubChem BioAssay by several laboratories.
Anthrax LF prot – anthrax lethal factor protease inhibition | P15917 | multiplex microsphere protease cleavage assay, LF | inhibition, % at 10 µM | hit rate 0.12% among 360,000 | AID 588501; also: plate controls were buffer without enzyme for full effect and enzyme alone for no effect
Bead autofluor – flagged as autofluorescent in microsphere protease counterscreen; AID 624483; compound autofluorescence counterscreen, microsphere flow cytometry; hits give high values; hit rate 3.1% among 360,000; fluorescence intensity (no concentration beside the values); in the data active = fluorescence intensity above about 16000; inconclusive = no clear call, values can overlap the other calls
BoNT-A LC inh2 – blocks Botulinum neurotoxin A light chain protease; multiplex microsphere protease substrate cleavage, flow cytometry; inhibition, % at 10 µM; hit rate 0.17% among 360,000; AID 588499; also: plate controls were buffer without enzyme for full effect and enzyme alone for no effect
FBA Mtb inh – inhibitors of M. tuberculosis fructose-bisphosphate aldolase | purified M. tuberculosis FBA, fluorescence read-out | AID 588726 | inhibition, % at 1 µM | hit rate 2.3% among 360,000; in the data active = inhibition above about 27%;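 also: 0% = vehicle and 100% = reference inhibitor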
Target sequence (P9WQA3 whole entry, looked up): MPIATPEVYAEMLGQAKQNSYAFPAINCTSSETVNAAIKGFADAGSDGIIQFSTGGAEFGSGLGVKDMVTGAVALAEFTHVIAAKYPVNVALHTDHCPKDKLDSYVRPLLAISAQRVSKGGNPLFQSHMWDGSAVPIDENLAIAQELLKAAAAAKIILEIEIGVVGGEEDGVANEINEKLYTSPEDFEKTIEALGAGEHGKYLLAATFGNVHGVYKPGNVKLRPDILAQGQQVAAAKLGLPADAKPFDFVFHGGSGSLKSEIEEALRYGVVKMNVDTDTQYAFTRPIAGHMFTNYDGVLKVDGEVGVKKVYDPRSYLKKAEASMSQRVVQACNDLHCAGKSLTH
BoNT F protease – blocks Botulinum neurotoxin F light chain protease | Multiplex microsphere protease cleavage assay, flow cytometry | inhibition, % at 10 µM | hit rate 0.22% among 360,000 | AID 588497; in the data active = inhibition above about 35%, passing the limit was not always enough; inconclusive = no clear call, values can overlap the other calls; also: plate controls were buffer without enzyme for full effect and enzyme alone for no effect
GDH-TPI counter-1 – inhibits GDH-TPI coupling enzymes, artifact for Mtb FBA screen; inhibition, % at 4.8 µM; hit rate 1.2% among 360,000; GDH-TPI coupled enzyme counterscreen, NADH absorbance; AID 588335; in the data active = inhibition above about 30%;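 also: 0% = DMSO wells and 100% = wells lacking the enzyme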
Mtb FBA inh conf – Mtb FBA inhibition, confirmed; inhibition, % at 1 µM; AID 651616; shares compounds with FBA Mtb inh; hit rate 78% among 5,600; purified M. tuberculosis FBA, fluorescence read-out; in the data active = inhibition above about 27%;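 also: 0% = vehicle wells and 100% = reference inhibitor wells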
GDH-TPI counter-2 – counter-screen for M. tuberculosis FBA inhibitors: GDH-TPI coupled enzyme inhibition; inhibition, % at 1 µM; shares compounds with FBA Mtb inh; GDH-TPI coupled enzyme counterscreen, fluorescence; hit rate 81% among 5,600; in the data active = inhibition above about 10%
The depositor's hits bear a star; ? = inconclusive; . = no result given; + = active, no number; ! = not confirmed by another sample. An excerpt weighted towards active compounds, which were near 6.6% of everything screened. Rule as the data show it, unless noted: active = inhibition above about 30%; inconclusive = no clear call, values can overlap the other calls; inactive = below that.

SMILES	Anthrax LF prot	Bead autofluor	BoNT-A LC inh2	FBA Mtb inh	BoNT F protease	GDH-TPI counter-1	Mtb FBA inh conf	GDH-TPI counter-2
CC1=C(C#N)C(c2ccc(O)cc2)C2=C(CCCC2=O)N1 (centres undefined)	-2.3	2060	-1.6	14.1	-9.4	4.2	.	.
COc1cccc(COC(=O)c2nn(-c3ccccc3)nc2N)c1	0.7	2012	0.7	-1.6	0.8	3.8	.	.
Cc1cc(OCC(=O)NCC2CCC(C(=O)O)CC2)c2c(C)c(C)c(=O)oc2c1 (centres undefined)	0.3	5712	0.0	21.1	0.8	5.9	.	.
CCOc1c(Cl)cc(CNCC(O)c2ccccc2)cc1OC (centres undefined)	0.0	2115	-0.5	-1.0	-5.4	6.2	.	.
COC(=O)/C=C/c1ccc2c(c1)OCO2	-1.0	4508	-1.2	6.7	-3.7	8.5	.	.
Cc1nnsc1-c1nnc(SCC(=O)c2ccccc2)n1C1CC1	3.2	5776	-0.5	4.1	1.5	5.6	.	.
C/C(=N/NC(=O)c1nnn(-c2nonc2N)c1CSc1ccc(C)cc1)c1ccncc1	0.3	3876	0.0	-1.7	-3.8	2.6	.	.
COC(=O)/C=c1\[nH]c2nnc(C)n2c1=O	-8.9	5952	-0.1	84.3*	-5.2	9.3	+	+
Cc1ccc(-c2cc(C(=O)NCCCN3CCCC3)c3ccccc3n2)cc1C	-3.3	7083	-2.9	35.1*	-4.1	10.4	94.9*	56.6*
CC(Oc1cc2oc(=O)c3c(c2cc1Cl)CCC3)C(=O)N1C[C@H]2C[C@@H](C1)c1cccc(=O)n1C2 (some centres undefined)	-11.1	5948	-2.0	37.2*	-9.2	18.6	124.3*	111.3*
CC(C)CN(C(=O)COC(=O)c1cccc2ccccc12)c1c(N)n(Cc2ccccc2)c(=O)[nH]c1=O	.	.	.	0.3	.	11.7	.	.
O=C(O)c1ccc(/C=N\Nc2ccc(S(=O)(=O)N3CCOCC3)cc2[N+](=O)[O-])cc1	-10.2	3650	-1.3	3.7	0.1	0.5	.	.
Cc1cc(/C=C(\C#N)C(=O)OCC#N)c(C)n1CC(C)C	2.5	4334	-0.9	1.0	-7.0	7.8	.	.
CSc1ccc(CCNC(=O)CN2C(=O)CCSc3ccccc32)cc1	-10.8	4254	-3.0	1.1	-28.6	1.0	.	.
CC(=O)c1ccc(NC(=O)Cc2ccsc2)cc1	-1.0	5729	0.1	-0.3	5.1	0.8	.	.
COc1ccc2c(CN3CCCCC3)cc(=O)oc2c1	-2.1	6642	-0.9	44.2*	-8.4	.	-0.4	-0.2
COCc1cc(C)nc2sc(C(=O)OC(C)C)c(N)c12	0.3	2173	0.3	40.6*	-10.0	19.4	+	174.8*
CN1C(=O)CC(C(=O)Nc2ccccc2F)SC1=Nc1ccc2c(c1)OCO2 (centres undefined)	-4.2	3883	-1.1	-1.2	-0.8	8.6	.	.
COC(=O)c1ccc(C(=O)N2CCCC(C)(C(=O)NS(=O)(=O)C3CC3)C2)cc1 (centres undefined)	-2.1	4003	0.2	-1.1	-0.8	1.8	.	.
Cc1cc(Br)ccc1NC(=O)CN(C)C(=O)C1=COCCO1	6.9	3774	1.5	0.7	14.1	4.8	.	.
COCCN(C(=O)COC(=O)c1ccccc1NCc1ccco1)c1c(N)n(Cc2ccccc2)c(=O)[nH]c1=O	-5.2	5310	0.1	81.2*	-2.8	10.8	150.9*	117.7*
Cc1ccc(-c2cc(C(=O)O)c3cc(Br)ccc3n2)s1	4.7	3383	5.2	32.3*	8.7	41.0*!	197.5*!	193.7*!
O=C1c2cccc3cccc(c23)C(=O)N1c1ccccn1	-0.6	3191	1.3	51.5*	-3.2	8.7	-16.2	-16.4
COc1ccc2nc(/C=N/NC(=O)[C@@H]3CCCN3C(=O)OC(C)(C)C)ccc2c1	1.4	3693	1.1	99.1*	?	9.2	54.0*	45.9*
CN(C)CCCNc1nc(-c2ccccc2)c2c(c1C#N)CC(C)(C)OC2	0.2	4195	0.0	44.9*	-2.5	8.6	107.4*	84.5*
SMILES	Anthrax LF prot	Bead autofluor	BoNT-A LC inh2	FBA Mtb inh	BoNT F protease	GDH-TPI counter-1	Mtb FBA inh conf	GDH-TPI counter-2
COc1ccc(OC)c(-c2cc(C(=O)N/N=C(\C)c3cccnc3)c3ccccc3n2)c1	-3.9	5755	0.1	-2.3	-8.7	9.3	.	.
C#CCOc1ccc(C2C3=C(CC(C)(C)CC3=O)N(CC(=O)O)C3=C2C(=O)CC(C)(C)C3)cc1	16.7	3528	0.0	92.2*	-1.2	1.4	7.8	-6.5
CCOC(=O)c1ccc(OCC(=O)c2ccc(O)cc2O)cc1	0.8	3526	-1.4	-2.4	-1.2	16.9	.	.
O=C(Nc1nc(-c2ccccc2)cs1)c1ccccc1NS(=O)(=O)c1ccc(F)cc1	1.2	2484	0.1	36.7*	1.9	2.2	+	+
CCC(C(=O)NCC1CCCO1)n1nc(C)c2sc3ccccc3c2c1=O (centres undefined)	6.6	?	13.6	7.2	19.1	17.7	.	.
O=C(CN1C(=O)NC2(CCCCCC2)C1=O)Nc1ccc2c(c1)CCC2	-5.1	4075	-0.3	-0.8	2.1	4.3	.	.
CCCCn1c(CCc2ccccc2)nc2cc3[nH]c(=O)c(C(C)C)nc3cc21	3.2	4693	4.8	32.7*	-12.3	7.6	61.3*	50.1*
COc1cccc(CNC(=O)c2nnn(CC(=O)Nc3ccc(Br)cc3)c2N)c1	-0.4	5271	1.3	9.5	11.0	0.9	.	.
Nc1ccc(-c2nc3ccc(-c4nc5ccccc5o4)cc3[nH]2)cc1	-3.7	3862	0.7	84.3*	-5.5	57.4*	36.4*	24.5*
COc1ccc(C2Nc3ccccc3NC3=C2C(=O)CC(C)(C)C3)cc1OC (centres undefined)	-7.5	4701	0.6	2.1	?	8.5	.	.
COc1cccc(/C=C/C(=O)OCC(=O)NCCc2ccccc2)c1	-2.9	3944	0.0	27.8*	1.1	-8.0	+	181.7*
Cc1cc(N2CCC(C)CC2)nc2ccc(N3C(=O)CCC3=O)cc12	1.1	2380	2.4	58.7*	-10.3	10.4	98.4*	79.5*
O=C(NCCS(=O)(=O)N1CCN(c2cccc(Cl)c2)CC1)c1ccco1	-9.6	5683	-6.4	-3.2	-5.0	8.0	.	.
Cc1nc2scc(C)n2c(=O)c1S(=O)(=O)NCc1ccccc1Cl	-2.9	6019	0.0	34.3*	-3.3	11.2	179.5*	132.0*
COc1ccc(-c2nc(C(=O)NCCCN3CCOCC3)cc3c2[nH]c2ccccc23)cc1OC	-6.5	5858	-0.2	50.0*	-9.1	14.7	61.3*	46.3*
C/C(=N\NC(=O)c1cc(-c2cccs2)nc2ccccc12)c1ccccn1	1.2	1975	3.1	33.7*	10.1	17.8	98.7*	91.7*
CCc1cc(=O)oc2cc(C)cc(OC(C)C(=O)NCc3ccncc3)c12 (centres undefined)	-0.4	5812	-0.2	84.1*	1.1	3.5	0.4	-4.9
